Reference: the supplement of paper PMC10646978
± gives the standard deviation.

Tests used:
Conditions in all cases: modulator concentration 10 µM
[1] = test system: RAW-Dual (murine macrophage reporter line); experiment: NF-kB reporter (SEAP) activity fold change vs agonist alone; higher = enhanced NF-kB activity
In short: (§1)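 Compound reached 10 μM final in each well by pin transfer, onto RAW-Dual murine macrophage reporter cells seeded at 50 000 per well in 384-well plates. After 1 hour at 37 °C, the cells were stimulated overnight with a PRR agonist. SEAP in the supernatant was read with QUANTI-Blue at 620 nm absorbance for NF-κB, and Lucia luciferase was read with QUANTI-Luc luminescence for IRF. Each signal was turned into fold change against the mean agonist-only control on the same plate, and two replicate plates were averaged with propagated errors.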

[2] = test system: RAW-Dual (murine macrophage reporter line); experiment: IRF reporter (Lucia luciferase) activity fold change vs agonist alone; higher = enhanced IRF activity
In short: as §1

[3] = test system: RAW-Dual (murine macrophage reporter line); experiment: viability score (confluency relative to resting cells, overnight) (fraction); higher = more viable, active = viable (0.7 or more)
In short: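 Two confluency masks, generated with IncuCyte software over all imaged wells, were applied to IncuCyte images of RAW-Dual macrophages. The cells, in 384-well plates, had been exposed overnight to 10 μM final compound. The viability score is confluency as a fraction of resting cells, and a compound met the cutoff only with both masks above 70% of resting cells.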

[4] = agonist: CpG ODN 1826 0.5 ug/mL

| SMILES | NF-kB reporter [1, 4] | NF-kB reporter ([1]; agonist: LPS 0.1 ug/mL) | NF-kB reporter ([1]; agonist: MPLA […]) | IRF reporter ([2]; agonist: 3'3'-cGAMP 10 ug/mL) | IRF reporter ([2]; agonist: LPS 0.1 ug/mL) | IRF reporter ([2]; agonist: MPLA […]) | viability score [3] |
| --- | --- | --- | --- | --- | --- | --- | --- |
| CCOc1ccc(CC(=O)N2C3C=CCC2CC3)cc1 (centres undefined) | 0.942 ± 0.1 | 1.09 ± 0.1 | 1.01 ± 0.061 | 1.02 ± 0.047 | 1.22 ± 0.16 | 1.31 ± 0.47 | 0.971 (active) |
| Cc1ccc(S(=O)(=O)c2ccc(O)c(O)c2)cc1 | 0.932 ± 0.074 | 1.02 ± 0.095 | 1.03 ± 0.086 | 0.599 ± 0.036 | 1.31 ± 0.096 | 1.08 ± 0.12 | 0.987 (active) |
| CC1=C(C(=O)Nc2cccc(C)n2)C(c2cccs2)C2=C(CC(C)(C)CC2=O)N1 (centres undefined) | 1.03 ± 0.18 | 1.09 ± 0.14 | 0.869 ± 0.069 | 0.913 ± 0.027 | 1.2 ± 0.12 | 1.25 ± 0.16 | 1 (active) |
| O=S(=O)(c1ccc(Cl)cc1)N1CCN(C2CC3CCC2C3)CC1 (centres undefined) | 0.926 ± 0.062 | 0.994 ± 0.061 | 0.972 ± 0.068 | 1.02 ± 0.037 | 1.42 ± 0.14 | 1.24 ± 0.13 | 0.984 (active) |
| O=C(CCCN1CC=C(n2c(=O)[nH]c3ccccc32)CC1)c1ccc(F)cc1 | 0.788 ± 0.06 | 0.828 ± 0.078 | 0.71 ± 0.069 | 0.975 ± 0.052 | 0.932 ± 0.15 | 1.21 ± 0.2 | 0.276 (inactive) |
| Cc1cc(CCNS(=O)(=O)c2cccc(C(F)(F)F)c2)nn1C | 0.898 ± 0.068 | 0.995 ± 0.1 | 0.988 ± 0.06 | 0.96 ± 0.06 | 0.961 ± 0.097 | 1 ± 0.23 | 1 (active) |
| Cc1ccc(-n2ncc3c(=O)n(CC=Cc4ccccc4)cnc32)cc1C | 0.969 ± 0.086 | 1.1 ± 0.089 | 0.96 ± 0.091 | 1.03 ± 0.061 | 1.19 ± 0.12 | 1.06 ± 0.34 | 0.984 (active) |
| CC1(C)Cc2ccccc2C(C[N+](=O)[O-])=N1 | 0.899 ± 0.07 | 0.901 ± 0.1 | 1.65 ± 0.61 | 0.963 ± 0.056 | 1.26 ± 0.08 | 1.38 ± 0.13 | 0.997 (active) |
| COC(=O)CSc1nc(O)c2c(C)c(C)sc2n1 | 0.808 ± 0.077 | 0.829 ± 0.04 | 1.03 ± 0.1 | 0.984 ± 0.046 | 1.49 ± 0.093 | 1.55 ± 0.19 | 1.01 (active) |
| CC(=O)Nc1ccc(NC(=S)NC(=O)C=Cc2ccc(Cl)cc2Cl)cc1 | 0.64 ± 0.05 | 0.741 ± 0.059 | 0.933 ± 0.095 | 0.428 ± 0.031 | 1.33 ± 0.12 | 1.3 ± 0.22 | 1 (active) |
| CC(N)c1ccc(Nc2ncc3cc(-c4ccncc4)ccc3n2)cc1.Cl.Cl.Cl (centres undefined) | 0.419 ± 0.069 | 1.26 ± 0.08 | 2.73 ± 0.16 | 0.173 ± 0.014 | 0.28 ± 0.05 | 0.42 ± 0.042 | 0.174 (inactive) |
| Cc1cc(OC2CCN(C(=O)c3csc(C)n3)CC2)nc(C)n1 | 1.01 ± 0.051 | 1.11 ± 0.095 | 0.923 ± 0.068 | 0.954 ± 0.088 | 1.23 ± 0.12 | 1.15 ± 0.23 | 1.01 (active) |
| CC(Cc1ccccc1)NC(=O)C1COc2ccccc2O1 (centres undefined) | 0.662 ± 0.13 | 1.12 ± 0.09 | 1.13 ± 0.14 | 0.979 ± 0.048 | 0.965 ± 0.13 | 1.15 ± 0.12 | 0.919 (active) |
| OCCN1CCN(CCCN2c3ccccc3C=Cc3ccccc32)CC1 [Prestw-1456] | 0.862 ± 0.066 | 1 ± 0.082 | 1.37 ± 0.053 | 0.807 ± 0.029 | 1.06 ± 0.049 | 1.49 ± 0.18 | 0.904 (active) |
| COC(=O)C1C(c2ccccc2)C(C(=O)Oc2ccc(C(C)=O)cc2)C1c1ccccc1 (centres undefined) | 0.895 ± 0.069 | 0.939 ± 0.046 | 1.16 ± 0.1 | 0.908 ± 0.06 | 1.17 ± 0.1 | 1.28 ± 0.15 | 1.02 (active) |
| Fc1ccc(Nc2nc(NN=Cc3ccccc3F)nc(N3CCCCC3)n2)cc1 | 1.41 ± 0.13 | 0.987 ± 0.12 | 1.02 ± 0.096 | 1.16 ± 0.081 | 1.26 ± 0.18 | 1.74 ± 0.28 | 1.01 (active) |
| COc1cc(C=NNc2ccc(C(=O)O)cc2)cc(Br)c1O | 1.16 ± 0.13 | 0.97 ± 0.062 | 1.09 ± 0.1 | 0.198 ± 0.006 | 0.241 ± 0.061 | 0.223 ± 0.035 | 1 (active) |
| COc1c2c(nc3ccccc13)OC(C(C)(O)COC(C)=O)C2 (centres undefined) | 0.944 ± 0.071 | 1.02 ± 0.11 | 0.953 ± 0.11 | 1.04 ± 0.045 | 1.42 ± 0.15 | 1.3 ± 0.22 | 1 (active) |
| Cl.NCCCC[C@H](N)C(=O)O | 1.03 ± 0.31 | 0.949 ± 0.063 | 1.01 ± 0.064 | 0.867 ± 0.052 | 1.2 ± 0.14 | 1.12 ± 0.18 | 1.01 (active) |
| Cc1ccc(C=NN=C(c2ccccc2)c2ccccc2)o1 | 0.796 ± 0.061 | 0.988 ± 0.076 | 1.05 ± 0.15 | 0.61 ± 0.028 | 0.975 ± 0.098 | 1.07 ± 0.2 | 1.02 (active) |
| CN1CCN(C2=NC(=O)C(=Cc3ccc(Cl)cc3Cl)S2)CC1 | 0.833 ± 0.076 | 0.86 ± 0.068 | 1.15 ± 0.099 | 0.956 ± 0.051 | 1.42 ± 0.099 | 1.59 ± 0.18 | 0.999 (active) |
| Cc1cc(Cl)ccc1OCC(O)CN1CC(C)OC(C)C1.Cl (centres undefined) | 0.764 ± 0.068 | 0.939 ± 0.1 | 0.934 ± 0.081 | 0.937 ± 0.043 | 1.05 ± 0.068 | 1.01 ± 0.087 | 0.977 (active) |
| O=c1c(-n2ccnn2)c[nH]n1-c1cc(N2CCOCC2)ncn1 | 0.74 ± 0.2 | 0.846 ± 0.046 | 0.853 ± 0.054 | 0.878 ± 0.04 | 1.09 ± 0.26 | 1.09 ± 0.15 | 1 (active) |
| CCN(CC)c1ccc(C=C(C#N)C#N)c(OC(C)=O)c1 | 1.07 ± 0.064 | 0.895 ± 0.065 | 0.884 ± 0.057 | 0.76 ± 0.034 | 0.995 ± 0.069 | 0.977 ± 0.12 | 1.01 (active) |
| O=C(NC1CC2CCC1C2)c1ccccc1Cl (centres undefined) | 0.725 ± 0.064 | 0.801 ± 0.047 | 1.08 ± 0.099 | 0.983 ± 0.049 | 1.35 ± 0.12 | 1.51 ± 0.24 | 1.02 (active) |
| Cc1cc(=O)nc(SCCc2ccccc2)[nH]1 | 1.13 ± 0.11 | 1.27 ± 0.082 | 1.15 ± 0.041 | 0.952 ± 0.079 | 1.06 ± 0.053 | 1.2 ± 0.091 | 0.687 (inactive) |
| CSCCC(NC(C)=O)C(=O)N1CCC(n2c(C)nc3ccccc32)C1 (centres undefined) | 1.07 ± 0.063 | 0.96 ± 0.074 | 0.952 ± 0.025 | 0.98 ± 0.04 | 0.968 ± 0.086 | 0.957 ± 0.25 | 1 (active) |
